Assay results from PubChem BioAssay (NCI).
The panel holds about 83,000 compounds, 20% with a hit somewhere; the sample as a whole holds those more often.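 Cells were grown in 96-well plates and exposed to the test compound at a single concentration for 48 hours; results are reported as percent growth, with values below 10 considered active.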 A number with no mark means an inactive call. Active and inactive are the calls of the source.

system: HL-60(TB) leukemia; test: NCI-60 one-dose screen, 48 h (100 = growth as untreated, 0 = no growth, -100 = all killed); details: 10 µM unless noted

SMILES | growth
C=CCSc1n[nH]c(-c2cccs2)n1 | 111%
C#CCOc1ccc2ncnc(Nc3cccc(NC(=O)C=C)c3)c2c1 | 63.1%
CC(=O)N1N=C(c2ccc(Nc3nc(Nc4ccc(Cl)cc4)nc(Nc4ccc(Cl)cc4)n3)cc2)CC1c1ccco1 (stereo not drawn) | 93.6%
CCN(CC)C(=S)SC(SC(=S)N(CC)CC)C(=O)c1nnn(-c2ccc([N+](=O)[O-])cc2)c1C | 82.4%
CSc1ccc(/C=C2\C=C(CC(=O)NCc3ccc(C(=O)c4ccccc4)cc3)c3cc(F)ccc32)cc1 | -30.3% (active)
CN1CCN(Cc2ccc3c(NNC(=O)c4ccccc4)nc4cc(F)ccc4n23)CC1 | 7.8% (active)
CC(=O)N1N=C(c2ccc(C(F)(F)F)c(F)c2)CC1c1[nH]c(C)c(C(=O)NCC(F)(F)F)c1C (stereo not drawn) | 111%
Cc1ccc(S(=O)(=O)Nc2ccc(Cl)cc2)cc1 | 119%
C[C@]12C=CC(=O)C=C1CCC1C2[C@@H](O)C[C@@]2(C)C1CC[C@]2(O)C(=O)COC(=O)CCC(=O)O (stereo partly drawn) | 104%
CC1CN(Cc2ccco2)C(=S)N(c2ccccc2)C1=O (stereo not drawn) | 61.3%
CC(=O)c1c(C)c2cnc(Nc3ccc(N4CCNCC4)cn3)nc2n(C2CCCC2)c1=O | 21.8%
CC(C)c1c(C(=O)Nc2ccccc2)c(-c2ccccc2)c(-c2ccc(F)cc2)n1CC[C@@H]1CC=CC(=O)O1 | -27.9% (active)
CCOC(=O)c1c[nH]c2cc(OCC3CC3)c(OCC3CC3)cc2c1=O | 104%
